Assay results from PubChem BioAssay (NCATS).
Values without a mark were called inactive. Records with an inconclusive call do not appear. Where a call stands in place of a potency, no number is given. Activity calls are given as the source filed them. The call rests on the fitted dose curve; in most records, active means well fitted curve in the direction sought with a large enough effect; inconclusive means small, poorly fitted or top-dose-only effect, or another doubt; inactive means no such curve, though single readings can be large; an effect the other way counts as inactive or inconclusive.

Tests used:
[1] = molecular target: Single-stranded DNA cytosine deaminase (Homo sapiens) (UniProt Q9GZX7); assay: Validation qHTS assay for inhibitors of Activation Induced Cytidine Deaminase (AID): AID signal (AID 1347429)
Outline: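 Compounds (final up to 114 uM) preincubated with AID plus UDG; 250 nM DJC20/DJC23 substrate mix (4x stock) added, 4 hr at room temperature, then NaOH, 30 min. Read 1 fluorescence at 540 nm excitation, 590 nm emission.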

[2] = Primary qHTS for inhibitors of La Crosse Virus (LACV) - induced cell death in SH-SY5Y cells (AID 1508616);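 further: top concentration of the series differs between compounds; higher means more rescue of cells from virus-induced death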
Outline: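 Rescue of virus-induced death was read as ATPLite luminescence after 6 days at 37C, scaled between DMSO wells with LACV and without virus. Cells were SH-SY5Y, 6000/well, infected at 0.01 MOI after compound addition.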

[3] = molecular target: Calcium and integrin-binding protein 1 (Homo sapiens) (UniProt Q99828); assay: Validation qHTS for Identification of Calcium Integrin Binding protein 1 (CIB1) Competitor (AID 1508618)
Outline: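 Fluorescence polarization with 1 uM CIB1-GST and 100 nM FITC-alphaIIb peptide in HEPES pH 7.4, NaCl, 5 mM CaCl2, Tween20. Compounds at up to 114 uM final, preincubated with protein 15 min; read after 15 min more at RT.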

[4] = Primary qHTS for small molecule stabilizers of the endoplasmic reticulum resident proteome: Secreted ER Calcium Modulated Protein (SERCaMP) assay (AID 1508630)
Outline: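 The SH-SY5Y reporter protocol was run at 3 concentrations up to 38.3 uM (primary) or 11 concentrations (follow-up): 16 h compound, 100 nM thapsigargin for 4 h, then extracellular luciferase luminescence.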

Papain (Carica papaya) = Papain (Carica papaya) (UniProt P00784); assay: Primary qHTS assay for inhibitors of the protease papain (AID 1645873);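 further: papain turnover of Z-FR-AMC read as the AMC fluorescence gain over 10 min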; further: potency means the concentration at half of the fitted maximal effect
Chain of Papain (Carica papaya) (P00784 whole entry, looked up): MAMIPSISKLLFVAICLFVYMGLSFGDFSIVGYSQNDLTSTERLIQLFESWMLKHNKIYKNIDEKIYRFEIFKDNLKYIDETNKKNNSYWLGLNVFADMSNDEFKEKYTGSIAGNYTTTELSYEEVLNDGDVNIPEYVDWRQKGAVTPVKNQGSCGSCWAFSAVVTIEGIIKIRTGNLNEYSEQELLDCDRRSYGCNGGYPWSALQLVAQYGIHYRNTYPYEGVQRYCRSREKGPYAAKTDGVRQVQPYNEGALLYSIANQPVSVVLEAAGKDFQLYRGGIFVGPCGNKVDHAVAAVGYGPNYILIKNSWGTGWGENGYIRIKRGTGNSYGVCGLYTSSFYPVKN

Chain of Single-stranded DNA cytosine deaminase (Homo sapiens) (Q9GZX7 whole entry, looked up): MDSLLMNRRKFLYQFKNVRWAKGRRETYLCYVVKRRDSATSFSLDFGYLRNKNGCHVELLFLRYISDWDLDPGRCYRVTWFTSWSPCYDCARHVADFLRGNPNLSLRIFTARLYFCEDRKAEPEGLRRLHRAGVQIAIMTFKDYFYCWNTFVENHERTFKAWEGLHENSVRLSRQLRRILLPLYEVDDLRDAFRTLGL
Chain of Calcium and integrin-binding protein 1 (Homo sapiens) (Q99828 whole entry, looked up): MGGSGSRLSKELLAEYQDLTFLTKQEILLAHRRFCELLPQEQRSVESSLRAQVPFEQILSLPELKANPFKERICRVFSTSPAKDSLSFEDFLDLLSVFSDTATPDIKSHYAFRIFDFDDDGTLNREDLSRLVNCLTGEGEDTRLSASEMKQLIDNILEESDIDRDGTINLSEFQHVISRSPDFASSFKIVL

In the case of OC1(c2ccc(Cl)cc2)CCN(Cc2c[nH]c3ccccc23)CC1, the Potency [1] is reported as “inactive”, the Potency [2] is reported as “inactive” and the Potency [3] is reported as “inactive”. For the same compound, the Potency [4] was “inactive” and the Potency (Papain (Carica papaya)) was “inactive”.

With CC(C)(C)NCC(O)COc1cccc2[nH]c(=O)[nH]c12 (stereo unspecified) the Potency [1] was “inactive”, the Potency [2] was “inactive” and the Potency [3] was “inactive”. The Potency [4] was “inactive” and the Potency (Papain (Carica papaya)) was “inactive”.

In the case of NC(=O)CC[C@H](N)C(=O)O, the Potency [1] is reported as “inactive”, the Potency [2] is reported as “inactive” and the Potency [3] is reported as “inactive”. The Potency (Papain (Carica papaya)) was “inactive”.

With COc1cc(C(O)C(=O)O)ccc1O (stereo unspecified) the Potency [1] was “inactive”, the Potency [2] was “inactive” and the Potency [3] was “inactive”. For the same compound, the Potency [4] was “inactive” and the Potency (Papain (Carica papaya)) was “inactive”.

In the case of C=C1C[C@@]23CC[C@H]4[C@@](C)(CCC[C@@]4(C)C(=O)O)[C@@H]2CC[C@]1(O)C3, the Potency [1] is reported as “inactive”, the Potency [2] is reported as “inactive” and the Potency [3] is reported as “inactive”. For the same compound, the Potency (Papain (Carica papaya)) was “inactive”.

For CC[C@H](NC(=O)c1c(C)c(-c2ccccc2)nc2ccccc12)c1ccccc1, the Potency [1] was “inactive”, the Potency [2] was “inactive” and the Potency [3] was “inactive”. The Potency (Papain (Carica papaya)) was “inactive”.

In the case of CC(=O)O[C@H]1CC2(C)[C@@H](C[C@@H](O)[C@H]3[C@@]4(C)CC[C@@H](O)[C@@H](C)[C@@H]4CC[C@@]32C)C1=C(CCC=C(C)C)C(=O)O (stereo partly specified), the Potency [1] is reported as “inactive”, the Potency [2] is reported as “inactive” and the Potency [3] is reported as “inactive”. The Potency (Papain (Carica papaya)) was “inactive”.

In the case of Nc1ccc(N2C(=O)c3ccccc3C2=O)c(Cl)c1, the Potency [1] is reported as “inactive”, the Potency [2] is reported as “inactive” and the Potency [3] is reported as “inactive”. The Potency (Papain (Carica papaya)) was “inactive”.

With COc1cc(N)c(Cl)cc1C(=O)OCCN1CCCCC1 the Potency [1] was “inactive”, the Potency [2] was “inactive” and the Potency [3] was “inactive”. The Potency [4] was “inactive” and the Potency (Papain (Carica papaya)) was “inactive”.

For COc1cc(C(O)CO)ccc1O (stereo unspecified), the Potency [1] was “inactive”, the Potency [2] was “inactive” and the Potency [3] was “inactive”. For the same compound, the Potency [4] was “inactive” and the Potency (Papain (Carica papaya)) was “inactive”.

In the case of CCN(CC)CCOC(=O)c1cc(Cl)c(N)cc1OC, the Potency [1] is reported as “inactive”, the Potency [2] is reported as “inactive” and the Potency [3] is reported as “inactive”. The Potency [4] was “inactive” and the Potency (Papain (Carica papaya)) was “inactive”.

For O=C1NC(=O)c2cc(Nc3ccccc3)c(Nc3ccccc3)cc21, the Potency [1] was “inactive”, the Potency [2] was “inactive” and the Potency [3] was “inactive”. The Potency (Papain (Carica papaya)) was “inactive”.

For O=c1[nH]c2ccccc2c2ccccc12, the Potency [1] was “inactive”, the Potency [2] was “inactive” and the Potency [3] was “inactive”. For the same compound, the Potency [4] was “inactive” and the Potency (Papain (Carica papaya)) was “inactive”.

In the case of C=CCN1CCc2c(cc(O)c(O)c2Cl)C(c2ccccc2)C1 (stereo unspecified), the Potency [1] is reported as “inactive”, the Potency [2] is reported as “inactive” and the Potency [3] is reported as “inactive”. The Potency [4] was “inactive” and the Potency (Papain (Carica papaya)) was “inactive”.

For Cn1cc(C(=O)OCC2CCN(CCNS(C)(=O)=O)CC2)c2ccccc21, the Potency [1] was “inactive”, the Potency [2] was “inactive” and the Potency [3] was “inactive”. The Potency [4] was “inactive” and the Potency (Papain (Carica papaya)) was “inactive”.

In the case of O=C(O)c1ccccc1Nc1ccccc1, the Potency [1] is reported as “inactive”, the Potency [2] is reported as “inactive” and the Potency [3] is reported as “inactive”. The Potency [4] was “inactive” and the Potency (Papain (Carica papaya)) was “inactive”.

With Nc1ccc(CCNc2ncnc3c2ncn3C2OC(CO)C(O)C2O)cc1 (stereo unspecified) the Potency [1] was “inactive”, the Potency [2] was “inactive” and the Potency [3] was “inactive”. For the same compound, the Potency [4] was “inactive” and the Potency (Papain (Carica papaya)) was “inactive”.

In the case of C[N+](C)(C)CC=O, the Potency [1] is reported as “inactive”, the Potency [2] is reported as “inactive” and the Potency [3] is reported as “inactive”. The Potency [4] was “inactive” and the Potency (Papain (Carica papaya)) was “inactive”.

In the case of O=C(O)CCC/C=C\C[C@@H]1[C@@H](/C=C/[C@H](O)C2Cc3ccccc3C2)[C@@H](F)C[C@@H]1O, the Potency [1] is reported as “inactive”, the Potency [2] is reported as “inactive” and the Potency [3] is reported as “inactive”. For the same compound, the Potency (Papain (Carica papaya)) was “inactive”.

In the case of N[C@H](C(=O)O)[C@H]1C[C@@H]1C(=O)O, the Potency [1] is reported as “inactive”, the Potency [2] is reported as “inactive” and the Potency [3] is reported as “inactive”. For the same compound, the Potency [4] was “inactive” and the Potency (Papain (Carica papaya)) was “inactive”.

With CCCCCCCCCC[Si](C)(C)CCC(=O)NC(Cc1ccc(C)cc1)c1ccccc1 (stereo unspecified) the Potency [1] was “inactive”, the Potency [2] was “inactive” and the Potency [3] was “inactive”. The Potency [4] was “inactive” and the Potency (Papain (Carica papaya)) was “inactive”.

With CNC(=O)c1cc2c(cn1)[nH]c1ccccc12 the Potency [1] was “inactive”, the Potency [2] was “inactive” and the Potency [3] was “inactive”. For the same compound, the Potency [4] was “inactive” and the Potency (Papain (Carica papaya)) was 25.1 µM (active).

With CN[C@H](CC(=O)O)C(=O)O the Potency [1] was “inactive”, the Potency [2] was “inactive” and the Potency [3] was “inactive”. For the same compound, the Potency [4] was “inactive” and the Potency (Papain (Carica papaya)) was “inactive”.

For COCc1nc2c([nH]1)c(=O)n(C)c(=O)n2CC(C)C, the Potency [1] was “inactive”, the Potency [2] was “inactive” and the Potency [3] was “inactive”. For the same compound, the Potency [4] was “inactive” and the Potency (Papain (Carica papaya)) was “inactive”.

With CCSC(=N)N the Potency [1] was “inactive”, the Potency [2] was “inactive” and the Potency [3] was “inactive”. The Potency [4] was “inactive” and the Potency (Papain (Carica papaya)) was “inactive”.

In the case of CC(N)=NCCCC[C@@H](N)C(=O)O, the Potency [1] is reported as “inactive”, the Potency [2] is reported as “inactive” and the Potency [3] is reported as “inactive”. The Potency (Papain (Carica papaya)) was “inactive”.

With c1ccc(C(NCCNC(c2ccccc2)c2ccccc2)c2ccccc2)cc1 the Potency [1] was “inactive”, the Potency [2] was “inactive” and the Potency [3] was “inactive”. For the same compound, the Potency (Papain (Carica papaya)) was “inactive”.

With NC(N)=[N+]1CCc2ccccc2C1 the Potency [1] was “inactive”, the Potency [2] was “inactive” and the Potency [3] was “inactive”. The Potency [4] was “inactive” and the Potency (Papain (Carica papaya)) was “inactive”.

In the case of CCCCCC(O)CCCC(=O)O (stereo unspecified), the Potency [1] is reported as “inactive”, the Potency [2] is reported as “inactive” and the Potency [3] is reported as “inactive”. The Potency [4] was “inactive” and the Potency (Papain (Carica papaya)) was “inactive”.

With N[C@H](C(=O)O)[C@H](Cc1ccccc1)C(=O)O the Potency [1] was “inactive”, the Potency [2] was “inactive” and the Potency [3] was “inactive”. The Potency (Papain (Carica papaya)) was “inactive”.

With Brc1c(Br)c(Br)c2[nH]cnc2c1Br the Potency [1] was “inactive”, the Potency [2] was “inactive” and the Potency [3] was “inactive”. The Potency (Papain (Carica papaya)) was “inactive”.

In the case of OC[C@H]1O[C@H](n2cnc3c(N[C@H]4CCC[C@@H]4O)ncnc32)[C@H](O)[C@@H]1O, the Potency [1] is reported as “inactive”, the Potency [2] is reported as “inactive” and the Potency [3] is reported as “inactive”. The Potency (Papain (Carica papaya)) was “inactive”.

In the case of N=C(N)c1ccccc1, the Potency [1] is reported as “inactive”, the Potency [2] is reported as “inactive” and the Potency [3] is reported as “inactive”. For the same compound, the Potency (Papain (Carica papaya)) was “inactive”.

In the case of NCCCCN, the Potency [1] is reported as “inactive”, the Potency [2] is reported as “inactive” and the Potency [3] is reported as “inactive”. The Potency (Papain (Carica papaya)) was “inactive”.
